# Laboratory results taken from PMC5540273 (PLoS ONE, 2017).
# Legend:
# Settings in all cases: concentration: 1 μM, replicates: in singlicate; n = 1
# FGFR1 = system: FGFR1
# FGFR2 = system: FGFR2
# FGFR3 = system: FGFR3
# FGFR4 = system: FGFR4
# FGR = system: FGR
# FLT1 = system: FLT1
# FLT3-autoinhibited = system: FLT3-autoinhibited
# FLT3 = system: FLT3
# FLT4 = system: FLT4
# FRK = system: FRK
# 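Also: KINOMEscan kinase panel screen.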
SMILES,%Inh (FGFR1) [%],%Inh (FGFR2) [%],%Inh (FGFR3) [%],%Inh (FGFR4) [%],%Inh (FGR) [%],%Inh (FLT1) [%],%Inh (FLT3-autoinhibited) [%],%Inh (FLT3) [%],%Inh (FLT4) [%],%Inh (FRK) [%]
CC(=O)Nc1cn2nc(Oc3cccc(NC(=O)c4cccc(C(F)(F)F)c4)c3)ccc2n1,0,91.4,53,50,93.1,98.5,0,97.4,100,99.9
COC(=O)Nc1nc2cc(Oc3ccc(NC(=O)Nc4cccc(SC)c4)cc3)ccc2[nH]1.Cl [GW697999],11,5,0,0,47,98.9,22,99.3,86,48
O=C(Nc1c(F)cccc1F)c1cc(C(=O)c2ccccc2F)c[nH]1 [GSK1326180],0,0,5,0,0,6,0,1,0,7
Cl.Cl.NCC(NC(=O)c1cc(-c2cccnc2)c(-c2ccnc3[nH]ccc23)s1)c1ccccc1 (centres unmarked) [GSK1323434],8,0,39,6,42,17,0,5,0,15
Cc1cc(-c2ccnc(Nc3cccc(C#N)c3)n2)cc(C)c1O [GSK1440913],0,54,27,14,37,27,12,48,15,60
Cl.N#CCc1ccc(Nc2nccc(Nc3ccc(Oc4ccccc4)cc3)n2)cc1 [GW639905],11,8,13,0,90.2,43,23,94.5,12,39
CC(C)NCC(Cc1ccccc1)NC(=O)c1cc(Br)c(-c2ccnc3[nH]ccc23)s1.Cl.Cl (centres unmarked) [GSK1383281],86,62,60,64,16,65,0,68,48,0
Cc1ccc(O)cc1Nc1ccnc2cc(-c3ccc(CN4CCCCC4)o3)ccc12 [GW557777],25,21,0,2,100,89,8,43,68,99.9
Cc1ccc(O)cc1Nc1ccnc2ccc(C(C)(C)C)cc12 [GW856805],14,28,0,0,94.9,26,0,11,35,98.9
COc1cc(Nc2nccc(N3CCC(NS(=O)(=O)c4ccc(NC(C)=O)cc4)CC3)n2)cc(OC)c1OC [GSK1379825],17,71,59,69,50,53,73,92,71,35
Nc1ncc(-c2ccc3nccc(-c4ccncc4)c3c2)cc1S(=O)(=O)N1CCCCC1 [GSK1693850],0,84,16,0,23,7,0,2,0,1
COc1cc(Nc2nccc(N3CCC(NC(=O)Nc4ccc5c(c4)OCO5)C3)n2)cc(OC)c1OC (centres unmarked) [GSK1379766],0,0,0,0,4,26,8,65,16,0
Cl.O=C(Nc1ccc(Oc2ccc3[nH]c(NC(=O)c4ccco4)nc3c2)cc1)Nc1cc(C(F)(F)F)ccc1F [GW683134],40,77,36,12,24,98.5,25,99.4,99.9,77
CC(C)c1nc(-c2cccc(NS(=O)(=O)c3c(F)cccc3F)c2)c(-c2ccnc(Nc3ccc(N4CCOCC4)nc3)n2)s1.Cl [GSK1723980],14,0,4,0,98.4,98.3,0,66,99.9,96.3
Cn1cc(-c2ccc3c(c2)CCN3C(=O)Cc2cc(F)cc(C(F)(F)F)c2)c2c(N)ncnc21 [GSK2635225],26,0,11,33,35,39,13,90,30,18
Cc1ccc(Nc2ccnc(Nc3ccc(C)c(F)c3)n2)cc1O.Cl [GW582868],1,0,12,5,85,46,0,59,72,92.9
Cc1ccc(C)c(NC(=O)Nc2ccc(C)c(-c3ccc(C(=O)Nc4ccncc4)cc3)c2)c1 [GSK1398473],0,0,10,3,16,48,0,91.8,39,50
